From PubChem BioAssay (NCI)
About 79,000 compounds went through this panel and 15% of them were active in at least one assay; those are over-represented in the sample as a whole. A number with no mark means an inactive call. Calls of active or inactive are those of the source. Cut-off read from the data, not from the text of the source: active = growth inhibition above about 70%; inactive = the rest. Where a SMILES comes first, the peptide text is derived from it. [ ]: non-standard residue; d: D form. Nva = CCC[CH](N)C(=O)O

What was measured:
[1] = NCI Yeast Anticancer Drug Screen. Data for the rad50 strain (AID 155);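 note: 0% = growth of vehicle-only cultures of the same strain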; conditions: S. cerevisiae rad50 strain growth inhibition, hits give high values
Method in brief: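 DNA repair mutant yeast, compound exposure, growth read-out; inhibition is taken relative to vehicle.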

[2] = NCI Yeast Anticancer Drug Screen. Data for the mec2-1 strain (AID 157); conditions: S. cerevisiae mec2-1 strain, hits give high values
Method in brief: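 Readout is yeast growth inhibition, normalised to vehicle-treated controls, in the mec2-1 strain exposed to compound.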

[3] = NCI Yeast Anticancer Drug Screen. Data for the sgs1 mgt1 strain (AID 161);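 note: 0% = growth of cultures given vehicle only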; conditions: S. cerevisiae sgs1 mgt1 strain, hits give high values
Method in brief: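 This yeast growth screen uses a strain with defined DNA-repair lesions; compound-treated growth is compared with vehicle-treated growth.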

[4] = NCI Yeast Anticancer Drug Screen. Data for the cln2 rad14 strain (AID 165);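 note: 0% = growth equal to vehicle treated cultures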; conditions: S. cerevisiae cln2 rad14 strain, hits give high values
Method in brief: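 Relative to vehicle controls, growth inhibition of compound-treated cln2 rad14 yeast was recorded.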

[5] = NCI Yeast Anticancer Drug Screen. Data for the bub3 strain (AID 167); conditions: S. cerevisiae bub3 mutant strain, hits give high values
Method in brief: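 In this screen, a yeast mutant lacking normal mitotic checkpoint function is challenged with compound. Relative growth versus vehicle gives the inhibition value.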

[6] = NCI Yeast Anticancer Drug Screen. Data for the mlh1 rad18 strain (AID 175); conditions: S. cerevisiae mlh1 rad18 strain growth inhibition, hits give high values
Method in brief: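 Test agents were incubated with a yeast strain of defined genotype (DNA damage repair defect). Inhibition of growth was derived by comparison with vehicle-exposed cultures.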

[7] = at 5.0 µM (retest, dose inferred, filed as 0.5)
[8] = at 50.0 µM (retest, dose inferred, filed as 5.0)

SMILES	growth inhibition [1, 7]	growth inhibition [1, 8]	growth inhibition ([1]; at 50.0 µM)	growth inhibition [2, 7]	growth inhibition [2, 8]	growth inhibition ([2]; at 50.0 µM)	growth inhibition [3, 7]	growth inhibition [3, 8]	growth inhibition ([3]; at 50.0 µM)	growth inhibition [4, 7]	growth inhibition [4, 8]	growth inhibition ([4]; at 50.0 µM)	growth inhibition [5, 7]	growth inhibition [5, 8]	growth inhibition ([5]; at 50.0 µM)	growth inhibition [6, 7]	growth inhibition [6, 8]	growth inhibition ([6]; at 50.0 µM)
COC(=O)c1nnc(C(=O)OC)c2c1[nH]c1ccccc12	4%	77% (active)	79% (active)	2%	48%	28.4%	2%	50%	55.3%	-2%	11%	10.6%	0%	37%	42.9%	-3%	52%	40.1%
Clc1ccc(C2SCc3nc4ccccc4n32)cc1Cl (configuration not stated)	-8%	95% (active)	97.2% (active)	1%	97% (active)	98.1% (active)	15%	96% (active)	98% (active)	-16%	95% (active)	95.6% (active)	7%	96% (active)	96.8% (active)	3%	96% (active)	95% (active)
CC12CCC(=O)C=C1C=CC1C2CCC2(C)C1CCC21CCC(=O)O1 (configuration not stated)	11%	99% (active)	74.6% (active)	5%	99% (active)	80.2% (active)	7%	99% (active)	84% (active)	2%	99% (active)	24.1%	-1%	99% (active)	66.7%	7%	99% (active)	72.8% (active)
C[C@]12CC[C@H](O)C[C@@H]1CC[C@@H]1[C@@H]2CC[C@]2(C)[C@@H](c3cc(C(F)(F)F)n[nH]3)CC[C@@H]12	12%	94% (active)	89.8% (active)	3%	86% (active)	61.6%	10%	90% (active)	63%	7%	92% (active)	68.9%	-3%	85% (active)	84.3% (active)	12%	96% (active)	88.7% (active)
c1ccc(N=Nc2ccc3ccccc3c2)cc1	5%	9%	16.1%	16%	10%	11.8%	6%	6%	3.65%	1%	4%	-5.6%	3%	17%	83% (active)	8%	10%	21.8%
CN(C)[C@@H]1C(=O)C(C(=O)NCNc2nc3n[nH]nc3c(=O)[nH]2)=C(O)[C@@]2(O)C(=O)C3=C(O)c4c(O)cccc4[C@@](C)(O)[C@H]3C[C@@H]12	-1%	9%	-5.65%	-4%	6%	11.2%	-7%	3%	-7%	1%	-8%	11.6%	7%	14%	-10.6%	1%	4%	-4.9%
O=C(O)c1c([N+](=O)[O-])cc(C(F)(F)F)cc1[N+](=O)[O-]	-20%	6%	-1.7%	0%	13%	4.3%	1%	11%	14.9%	9%	43%	-29.6%	1%	10%	-3.55%	43%	9%	29%
CCCCCCCCCCCCCCCC[N+](C)(C)C(C)c1ccc(OC)cc1 (configuration not stated)	98% (active)	98% (active)	90.6% (active)	98% (active)	98% (active)	90.2% (active)	98% (active)	99% (active)	90% (active)	98% (active)	99% (active)	85.8% (active)	98% (active)	98% (active)	92.3% (active)	98% (active)	97% (active)	91.8% (active)
COc1ccc2cc(Br)ccc2c1	4%	-25%	10.3%	6%	-2%	5.1%	2%	1%	9.85%	8%	-2%	-10.4%	32%	6%	-0.55%	4%	-2%	17.2%
O=C(Oc1ccccc1)c1ccc2ccccc2c1O	-4%	-38%	15.8%	-5%	-35%	6.05%	-5%	-14%	2.7%	-2%	-59%	-47.1%	36%	52%	77.7% (active)	-4%	-27%	4.1%
CCCC(N)C(=O)NC(C(=O)O)C(C)C (configuration not stated) (H-[Nva]-Val-OH; configuration not given here)	-2%	-11%	38.1%	-2%	-3%	51.9%	1%	-5%	17.1%	1%	-5%	86% (active)	2%	-3%	62%	-2%	-9%	8.4%
CC(=O)Nc1ccc(S(=O)(=O)/N=C2\C=CC(=O)c3ccccc32)cc1	2%	27%	63.9%	4%	24%	54.6%	1%	7%	79.9% (active)	-9%	-6%	-43.4%	5%	14%	71.7% (active)	5%	16%	80% (active)
O=C1OC(=O)c2cc([N+](=O)[O-])cc3cccc1c23	3%	97% (active)	22.9%	13%	99% (active)	36.2%	3%	99% (active)	29.2%	22%	98% (active)	36.6%	21%	99% (active)	47.5%	8%	99% (active)	76.7% (active)
C=C1N(S(=O)(=O)c2ccc(C)cc2)C(=O)OCC12CCCC2	-22%	3%	2.2%	-15%	-21%	-1.5%	-21%	9%	20%	-21%	5%	8.9%	-16%	43%	54.2%	-24%	-2%	3.5%
COC1=CC(=O)C(O)=C/C1=C\C=C\c1ccccc1	67%	97% (active)	95% (active)	59%	99% (active)	97% (active)	84% (active)	99% (active)	97% (active)	50%	99% (active)	95.3% (active)	36%	98% (active)	96.6% (active)	83% (active)	99% (active)	96.8% (active)
Cc1cccc(NC(=S)N/N=C(/c2ccccc2)c2ccccn2)c1	-3%	94% (active)	56%	-1%	94% (active)	66.5%	-35%	93% (active)	73.2% (active)	-15%	92% (active)	74.7% (active)	-38%	93% (active)	77.4% (active)	-8%	93% (active)	76.8% (active)
CC(C)/C(Cl)=N/OC(NC(=O)Nc1ccc(Cl)c(Cl)c1)(C(F)(F)F)C(F)(F)F	7%	99% (active)	99.2% (active)	9%	100% (active)	99.6% (active)	5%	100% (active)	99.5% (active)	26%	99% (active)	99.2% (active)	40%	100% (active)	99.5% (active)	23%	99% (active)	99.5% (active)
Cc1cccc(C)c1O	17%	99% (active)	99% (active)	-1%	99% (active)	98.5% (active)	0%	98% (active)	98.8% (active)	-9%	98% (active)	97.8% (active)	3%	91% (active)	98.5% (active)	5%	99% (active)	99.5% (active)
O=NN(CCCl)C(=O)Oc1ccc(OC(=O)N(CCCl)N=O)cc1	87% (active)	92% (active)	59.6%	86% (active)	99% (active)	91% (active)	93% (active)	99% (active)	90.2% (active)	53%	90% (active)	83.5% (active)	56%	93% (active)	84.5% (active)	96% (active)	97% (active)	90.6% (active)
